Compounds without any hit were thinned out: in the full panel of roughly 79,000, 15% have a hit. Calls of active or inactive are those of the source. Cut-off read from the data, not from the text of the source: active = growth inhibition above about 70%; inactive = the rest.

This assay in a line: NCI Yeast Anticancer Drug Screen. Data for the sgs1 mgt1 strain (AID 161).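 Note: 0% = growth of cultures given vehicle only.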 The note with it: S. cerevisiae sgs1 mgt1 strain, at 50.0 µM, hits give high values. The method in brief:
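Percent growth inhibition was derived by comparing compound-exposed mutant yeast with vehicle-exposed cultures. The strain carries alterations in DNA damage repair.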
Regarding `Cc1ccccc1N1C(=O)C(=O)c2cccc(C)c21`, the growth inhibition is 99.7% (active). Regarding `Nc1n[nH]c(=O)c2cccnc12`, the growth inhibition is -10.2% (inactive).

Consider `CCCCNCCCNCCCNC(=O)c1csc(-c2csc(CCNC(=O)C(NC(=O)C(C)C(O)C(C)NC(=O)C(NC(=O)c3nc(C(CC(N)=O)NCC(N)C(N)=O)nc(N)c3C)C(OC3OC(CO)C(O)C(O)C3OC3OC(CO)C(O)C(OC(N)=O)C3O)c3cnc[nH]3)C(C)O)n2)n1` (stereo not given), for which the growth inhibition was 94% (active).

For `c1ccc(-c2ccc(-c3cnc(-c4ccc(-c5ccccc5)cc4)o3)cc2)cc1`, the growth inhibition was 93% (active). On to `CN(C)C=Nc1ccc2nonc2c1`, for which the growth inhibition was 3.4% (inactive). Regarding `COC(=O)C(CCC(=O)Cc1ccccc1)N1C(=O)c2ccccc2C1=O` (stereo not given), the growth inhibition was 81.6% (active).

For `O=S(=O)(Nc1ccccc1)c1ccccc1CC(O)(c1ccccc1)c1ccccc1`, the growth inhibition is 91.2% (active). As to `O=C1OC(=O)C2C=CC=CC12` (stereo not given), the growth inhibition is -7.9% (inactive). The figure for `CCOC(=O)N/N=C/c1ccc([N+](=O)[O-])o1` is 92.2% (active); for `CN=C(N)N/N=C(\C)c1ccc2c(ccc3ccccc32)c1` it is 90.8% (active). Take `O=C(C(/C=N/C(=S)NCc1ccccc1)=C(/O)c1ccccc1)c1ccccc1`: the growth inhibition was 98.2% (active).

For the compound `Cc1nc(Nc2ccc(Cl)cc2)sc1C(=O)Nc1cccc2c(=O)[nH][nH]c(=O)c12`, the growth inhibition is 91% (active). On to `Cc1c2ccccc2c(C)c2c1cc(F)c1ccccc12`, for which the growth inhibition was 96.4% (active). The figure for `CC1=C(C(=O)Nc2ccccc2)C(c2cc(Cl)cc(Cl)c2)C(C(=O)Nc2ccccc2)=C(C)N1` is 83% (active); for `O=[N+]([O-])/C(Br)=C\c1ccc([N+](=O)[O-])cc1` it is 99.6% (active); for `CC1=CC(C)(C)Nc2cc(N)ccc21` it is 43.8% (inactive). To `Fc1ccc2nncc(SCc3ccccc3)c2c1` belongs 93.2% (active); to `CN(C)c1ccc(-c2c(C#N)c(-c3ccccc3)n(NS(=O)(=O)c3ccccc3)c(=O)c2C#N)cc1`, 75.2% (active); to `Cc1cc(N2C(=O)CCSC2=S)ccc1Cl`, 90.6% (active). As for `C=C(c1ccccc1)[P+](c1ccccc1)(c1ccccc1)c1ccccc1`, the growth inhibition was 99.5% (active). In the case of `Cc1cc(Br)c2ccccc2c1N`, the growth inhibition is 94.2% (active). To `CC1C[N+](C)(C)C(C)C(=O)C1(c1ccccc1)c1ccccc1` (stereo not given) belongs -10.3% (inactive).

Turning to `CC(=O)N(C1=CC(=O)c2ccccc2C1=O)c1ccc(C)cc1`, the growth inhibition was 91.6% (active). The figure for `CC(c1ccccc1)n1c2ccccc2c2c(N)ncnc21` (stereo not given) is 89.5% (active). To `CC(=O)O/N=C1/CCC2C3CC=C4CC(OC(C)=O)CCC4(C)C3CCC12C` (stereo not given) belongs 89.9% (active).

Regarding `c1cc(CCSSCCc2ccncc2)ccn1`, the growth inhibition is 33.5% (inactive). The figure for `CC1=C(C(=O)Nc2cc(C)ccc2C)C(c2cccc([N+](=O)[O-])c2)C(C(=O)Nc2cc(C)ccc2C)=C(C)N1` is 26.7% (inactive); for `ClC1=CC(Cl)=C2N=C(C(Cl)(Cl)Cl)N=C3N=C(C(Cl)(Cl)Cl)N=C1N32` it is 99.2% (active); for `C[n+]1c(-c2ccc(/C=N/Nc3n[nH]c(=S)n3/N=C/c3ccc(-c4cn5ccsc5[n+]4C)cc3)cc2)cn2ccsc21` it is 95.3% (active). To `CC1(C)OC(=O)C(=NNc2ccccc2[N+](=O)[O-])C(=O)O1` belongs 1.25% (inactive); to `CC(CCCOC(c1ccccc1)(c1ccccc1)c1ccccc1)OC(=O)Nc1ccccc1` (stereo not given), 84% (active); to `CCN(CC)c1ccc2nc3ccc(N(CC)CC)cc3[n+](-c3ccccc3)c2c1`, 98.7% (active). The figure for `CC1OC(C)C(O)C2=C1C(=O)c1ccccc1C2=O` (stereo not given) is 91.8% (active). As for `CCCCCCCCCCCCS(=O)(=O)CC(Br)C(=O)c1ccco1` (stereo not given), the growth inhibition was 95.3% (active). To `NC(=O)NOCC1NC(=O)NC1=O` (stereo not given) belongs -21.4% (inactive). To `O=C(O)C1C(=O)OC2CCCCC21` (stereo not given) belongs 0.45% (inactive).

Consider `C=CCNC(=S)N/N=C(\CCC)c1ccccn1`, for which the growth inhibition was 99.6% (active).

For the compound `Nc1ccc2c(c1)S(=O)(=O)c1cc(N)ccc1-2`, the growth inhibition is -29% (inactive). To `CN1C(=O)c2cccc3cc([N+](=O)[O-])cc(c23)C1=O` belongs 85.8% (active); to `C/C(=N\NC(=S)NC12CC3CC(CC(C3)C1)C2)c1ccccn1`, 98% (active).
